Data: PubChem BioAssay (EPA / NIEHS)
Active and inactive are the calls of the source. The calls were made as follows: active = hit-call score of the fitted dose curve at least 0.9, where 1 is the maximum; inactive = score below 0.9.

Key:
[1] = target: Paired box protein Pax-6 (Homo sapiens) (UniProt P26367); test: ATG_Pax6_CIS: Attagene CIS-FACTORIAL HepG2 Assay for human Paired Box 6 (PAX6) (AID 2282956); settings: HepG2 CIS-FACTORIAL PAX6 reporter transcription, RNA readout; actives raise or lower the signal
Chain of Paired box protein Pax-6 (Homo sapiens) (P26367 whole entry, looked up): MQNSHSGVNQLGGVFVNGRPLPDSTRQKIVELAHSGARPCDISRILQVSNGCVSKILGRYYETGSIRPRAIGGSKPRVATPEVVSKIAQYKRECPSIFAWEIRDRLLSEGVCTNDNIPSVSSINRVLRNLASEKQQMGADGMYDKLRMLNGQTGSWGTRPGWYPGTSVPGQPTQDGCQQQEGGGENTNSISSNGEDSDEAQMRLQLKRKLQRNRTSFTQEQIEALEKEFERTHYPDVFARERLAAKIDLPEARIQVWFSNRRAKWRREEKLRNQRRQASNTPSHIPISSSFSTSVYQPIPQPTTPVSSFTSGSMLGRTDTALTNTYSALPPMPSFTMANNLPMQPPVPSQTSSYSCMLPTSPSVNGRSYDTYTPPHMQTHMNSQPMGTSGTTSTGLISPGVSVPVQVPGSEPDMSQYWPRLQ
In short: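 Values derive from bidirectional curve fitting of reporter mRNA signal relative to DMSO. HepG2 cells bearing transfected cis-regulated MRTUs were exposed for 24 h; transcripts were read by RT-PCR and capillary electrophoresis.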

[2] = ATG_PXRE_CIS: Attagene CIS-FACTORIAL HepG2 Assay for human Pregnane X Receptor Element (PXRE) (AID 2282957); settings: HepG2 Attagene CIS-FACTORIAL PXRE reporter, mRNA; actives raise or lower the signal
In short: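 Using HepG2 transfected with multiple reporter transcription units, endogenous factor-driven transcription was scored as reporter mRNA after 24 h exposure.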

[3] = ATG_PPRE_CIS: Attagene CIS-FACTORIAL HepG2 Assay for human Peroxisome Proliferator-activated Response Element (PPRE) (AID 2282958); settings: HepG2 PPRE cis-element reporter, Attagene transcription factor profiling; actives raise or lower the signal
In short: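 Cells are first transfected transiently with the multiplexed reporter library, then dosed for 24 h. Total RNA is reverse-transcribed, amplified, fluorescently end-labeled and HpaI-cut before capillary electrophoresis; activity is fitted bidirectionally against DMSO controls.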

[4] = ATG_RORE_CIS: Attagene CIS-FACTORIAL HepG2 Assay for human RAR-related Orphan Receptor Element (RORE) (AID 2282959); settings: HepG2 Attagene cis-factorial RORE reporter, mRNA; actives raise or lower the signal
In short: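 Cells were HepG2 carrying transfected cis-regulated reporter constructs, dosed for 24 hours. Total RNA was reverse-transcribed and reporter cDNA amplified, fluorescently labeled and sized by capillary electrophoresis. Activity was fitted bidirectionally relative to DMSO.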

[5] = target: Transcription factor Sp1 (Homo sapiens) (UniProt P08047); test: ATG_Sp1_CIS: Attagene CIS-FACTORIAL HepG2 Assay for human Specificity Protein 1 (Sp1) (AID 2282961); settings: HepG2 Sp1 cis-reporter transcription, actives raise or lower the signal
Chain of Transcription factor Sp1 (Homo sapiens) (P08047 whole entry, looked up): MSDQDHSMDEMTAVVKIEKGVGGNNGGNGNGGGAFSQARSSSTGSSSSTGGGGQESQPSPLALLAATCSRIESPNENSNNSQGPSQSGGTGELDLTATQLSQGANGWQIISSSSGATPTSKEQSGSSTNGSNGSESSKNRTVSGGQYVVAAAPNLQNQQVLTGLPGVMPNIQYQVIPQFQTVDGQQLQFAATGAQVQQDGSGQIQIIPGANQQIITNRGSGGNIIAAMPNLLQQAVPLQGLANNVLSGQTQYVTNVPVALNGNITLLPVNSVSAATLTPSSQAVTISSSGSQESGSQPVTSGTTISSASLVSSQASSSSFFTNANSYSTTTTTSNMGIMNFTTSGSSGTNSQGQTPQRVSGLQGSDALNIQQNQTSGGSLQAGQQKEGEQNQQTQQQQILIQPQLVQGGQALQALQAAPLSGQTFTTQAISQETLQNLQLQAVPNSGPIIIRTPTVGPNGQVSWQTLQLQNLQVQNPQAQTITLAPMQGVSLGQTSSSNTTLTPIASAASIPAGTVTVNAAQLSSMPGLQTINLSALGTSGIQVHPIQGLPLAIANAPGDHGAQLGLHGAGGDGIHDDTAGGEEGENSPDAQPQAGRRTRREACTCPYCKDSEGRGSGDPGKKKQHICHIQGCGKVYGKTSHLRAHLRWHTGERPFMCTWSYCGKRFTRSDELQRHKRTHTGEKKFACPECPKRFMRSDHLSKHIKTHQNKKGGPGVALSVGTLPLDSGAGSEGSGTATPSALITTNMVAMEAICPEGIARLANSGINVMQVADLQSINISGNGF
In short: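 Endogenous Sp1 activity was gauged in human liver HepG2 cells bearing transfected reporter units under a cis-regulating promoter. After 24 h dosing, reporter mRNA was quantified by RT-PCR with capillary electrophoresis, and activity fitted bidirectionally versus DMSO.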

[6] = ATG_SREBP_CIS: Attagene CIS-FACTORIAL HepG2 Assay for human Sterol Regulatory Element Binding (SREBP) (AID 2282962); settings: HepG2 Attagene cis-factorial SREBP reporter, mRNA; actives raise or lower the signal
In short: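 Values derive from bidirectional curve fitting with DMSO as baseline. The underlying measurement is reporter mRNA from cis-element-regulated units in transiently transfected HepG2, quantified by RT-PCR and capillary electrophoresis after 24 h exposure.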

[7] = target: Signal transducer and activator of transcription 3 (Homo sapiens) (UniProt P40763); test: ATG_STAT3_CIS: Attagene CIS-FACTORIAL HepG2 Assay for human Signal Transducer and Activator of Transcription 3 (STAT3) (AID 2282963); settings: HepG2, Attagene cis-factorial STAT3 reporter transcription; actives raise or lower the signal
Chain of Signal transducer and activator of transcription 3 (Homo sapiens) (P40763 whole entry, looked up): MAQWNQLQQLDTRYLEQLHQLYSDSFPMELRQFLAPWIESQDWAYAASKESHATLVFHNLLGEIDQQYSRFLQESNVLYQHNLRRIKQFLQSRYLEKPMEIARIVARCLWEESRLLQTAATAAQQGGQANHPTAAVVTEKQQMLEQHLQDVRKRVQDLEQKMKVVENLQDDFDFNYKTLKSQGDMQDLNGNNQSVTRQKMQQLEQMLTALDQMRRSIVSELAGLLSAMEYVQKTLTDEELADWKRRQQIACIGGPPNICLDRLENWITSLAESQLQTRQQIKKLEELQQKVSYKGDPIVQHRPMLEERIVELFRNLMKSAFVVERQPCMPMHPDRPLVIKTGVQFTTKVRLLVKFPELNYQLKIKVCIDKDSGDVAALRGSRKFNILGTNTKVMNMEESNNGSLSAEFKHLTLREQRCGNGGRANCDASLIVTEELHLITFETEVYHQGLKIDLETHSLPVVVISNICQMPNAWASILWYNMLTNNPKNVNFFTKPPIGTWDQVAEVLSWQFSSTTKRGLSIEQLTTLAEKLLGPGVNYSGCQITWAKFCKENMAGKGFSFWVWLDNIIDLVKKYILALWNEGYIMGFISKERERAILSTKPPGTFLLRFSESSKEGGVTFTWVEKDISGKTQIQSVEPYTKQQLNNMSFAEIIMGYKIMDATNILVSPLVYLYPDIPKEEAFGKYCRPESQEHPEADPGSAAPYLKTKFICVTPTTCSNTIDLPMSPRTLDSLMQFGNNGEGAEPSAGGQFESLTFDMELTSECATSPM
In short: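 Readout is reporter transcript quantified by RT-PCR and capillary electrophoresis, with 6-FAM primer extension and HpaI digestion. Total RNA is taken 24 h after dosing transiently transfected HepG2 carrying cis-regulated reporter units. Bidirectional fit against DMSO.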

[8] = ATG_TA_CIS: Attagene CIS-FACTORIAL HepG2 Assay for human TA Basal Promoter (AID 2282964); settings: HepG2 Attagene CIS-factorial TA basal promoter reporter; actives raise or lower the signal
In short: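 HepG2 cells transiently transfected with multiplexed cis-promoter reporter units, dosed 24 h. Reporter mRNA measured by RT-PCR, 6-FAM labelling, HpaI digestion and capillary electrophoresis; bidirectional fit versus DMSO baseline, serving as background control.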

[9] = ATG_Sox_CIS: Attagene CIS-FACTORIAL HepG2 Assay for human SRY-box transcription factor (SOX) (AID 2282960); settings: HepG2 Attagene cis-factorial SOX reporter, mRNA; actives raise or lower the signal
In short: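 Transient MRTU transfection of HepG2; 24 h compound incubation; TriZol RNA, oligo(dT) RT, PCR, 6-FAM primer extension, HpaI cut, CE. Bidirectional fit, DMSO = baseline.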

Measured: AC50

COC(=O)CC(C)CCC=C(C)C (stereo not drawn)
active: [2] 69.2 µM
inactive: [1] | [3] | [4] | [5] | [6] | [7] | [8]

CC(=O)CCC=C(C)C
inactive: [1] | [2] | [3] | [4] | [9] | [5] | [6] | [7] | [8]

CC12CCC(CC1)C(C)(C)O2
inactive: [1] | [2] | [3] | [4] | [9] | [5] | [6] | [7] | [8]

Cc1c[nH]c(=O)[nH]c1=O
inactive: [1] | [2] | [3] | [4] | [9] | [5] | [6] | [7] | [8]

CCOC(=O)/C=C\C(=O)OCC
active: [3] 7.64 µM
inactive: [1] | [2] | [4] | [9] | [5] | [6] | [7] | [8]

CC=CC(=O)OCC(C)C
inactive: [1] | [2] | [3] | [4] | [9] | [5] | [6] | [7] | [8]

Cc1cc(C)c(C=O)c(C)c1
active: [2] 1.61 µM
inactive: [1] | [3] | [4] | [9] | [5] | [6] | [7] | [8]

Clc1cccnc1
inactive: [1] | [3] | [4] | [9] | [5] | [6] | [7] | [8]
active: [2] 27 µM

C=CCCCCCCCCO
inactive: [1] | [3] | [4] | [9] | [5] | [6] | [7] | [8]
active: [2] 51.6 µM

CC1=CCC2CC1C2(C)C (stereo not drawn)
active: [2] 37.2 µM
inactive: [1] | [3] | [4] | [9] | [5] | [6] | [7] | [8]

CCCCCCCCCCCC(=O)N(C)CC(=O)O
active: [3] 8.09 µM | [4] 19.6 µM
inactive: [1] | [2] | [9] | [5] | [6] | [7] | [8]

Cc1cc(=O)[nH]c(=O)[nH]1
active: [2] 24.8 µM
inactive: [1] | [3] | [4] | [5] | [6] | [7] | [8]

CC(C)(C)C1CCC(=O)CC1
inactive: [1] | [2] | [3] | [4] | [9] | [5] | [6] | [7]
active: [8] 152 µM

C=CC(C)(O)CC/C=C(\C)CC (stereo not drawn)
inactive: [1] | [3] | [4] | [9] | [5] | [6] | [7] | [8]
active: [2] 4.25 µM

CC1CCC(C(C)(C)S)C(=O)C1 (stereo not drawn)
active: [2] 2.13 µM
inactive: [1] | [3] | [4] | [9] | [5] | [6] | [7] | [8]

COC(=O)c1ccccc1C
active: [2] 40.6 µM
inactive: [1] | [3] | [9] | [5] | [6] | [7] | [8]

CCC[Si](OC)(OC)OC
inactive: [1] | [9] | [5] | [6] | [7] | [8]
active: [2] 129 µM

O=C1CCCCC1C1CCCCC1 (stereo not drawn)
active: [2] 27.3 µM
inactive: [1] | [3] | [9] | [5] | [6] | [7] | [8]

CCCCCC(=O)OCC
inactive: [1] | [2] | [4] | [5] | [6] | [7] | [8]

CCCCCCCCCCCCc1ccc(O)cc1
inactive: [1] | [3] | [9] | [5] | [6] | [7] | [8]
active: [2] 1.53 µM

CC(=O)OC1CCCCC1
inactive: [1] | [2] | [3] | [5] | [6] | [7] | [8]

CCOC(=O)C1=NOC(c2ccccc2)(c2ccccc2)C1
active: [2] 18.3 µM
inactive: [1] | [3] | [9] | [5] | [6] | [7] | [8]

C1CCSC1
inactive: [1] | [2] | [3] | [9] | [5] | [6] | [7] | [8]

c1ccc2sc(SSN3CCOCC3)nc2c1
inactive: [2] | [4] | [8]
active: [1] 100 µM | [9] 138 µM | [5] 70.4 µM | [6] 59.2 µM | [7] 139 µM

CC(=O)OCc1ccccc1
inactive: [1] | [2] | [3] | [9] | [5] | [6] | [7] | [8]

CC1CC(=O)CC(C)(C)C1 (stereo not drawn)
inactive: [1] | [2] | [3] | [9] | [5] | [6] | [7] | [8]

CCc1cccc(CC)c1
inactive: [1] | [2] | [3] | [5] | [6] | [7] | [8]

CC(=O)/C=C/C1C(C)=CCCC1(C)C (stereo not drawn)
active: [2] 5.09 µM
inactive: [1] | [4] | [9] | [5] | [6] | [7] | [8]

CCCCNS(=O)(=O)c1ccccc1
active: [2] 26.7 µM
inactive: [1] | [4] | [9] | [5] | [6] | [7] | [8]

O=C(Nc1ccccc1)c1cc(Cl)ccc1O
inactive: [1] | [9] | [7] | [8]
active: [2] 25.6 µM | [5] 3.65 µM | [6] 5.55 µM

CC(C)c1cc(C(C)C)cc(C(C)C)c1
inactive: [3] | [7] | [8]
active: [1] 159 µM | [2] 52.1 µM | [9] 159 µM | [5] 145 µM | [6] 100 µM

O=S(=O)(O)c1ccc(Nc2nc(Nc3ccc(C=Cc4ccc(Nc5nc(Nc6ccc(S(=O)(=O)O)cc6)nc(N(CCO)CCO)n5)cc4S(=O)(=O)O)c(S(=O)(=O)O)c3)nc(N(CCO)CCO)n2)cc1
active: [2] 21.2 µM
inactive: [1] | [3] | [9] | [5] | [6] | [7] | [8]

CCCCC(CC)COS(=O)(=O)O (stereo not drawn)
inactive: [1] | [4] | [9] | [5] | [6] | [7] | [8]
active: [2] 62.9 µM

O=C(O)c1ccc2c(c1)C(=O)OC2=O
inactive: [1] | [2] | [9] | [5] | [6] | [7] | [8]

CCCCc1ccc(Cl)cc1
inactive: [1] | [2] | [3] | [9] | [5] | [6] | [7] | [8]

CC1(C)C(=O)N(CO)C(=O)N1CO
active: [2] 27.8 µM
inactive: [1] | [3] | [9] | [5] | [6] | [7] | [8]

NNS(=O)(=O)c1ccc(Oc2ccc(S(=O)(=O)NN)cc2)cc1
inactive: [1] | [2] | [3] | [9] | [5] | [6] | [7] | [8]

CC(C)[N+](C)(CCOC(=O)C1c2ccccc2Oc2ccccc21)C(C)C
active: [3] 42.7 µM
inactive: [1] | [2] | [4] | [5] | [6] | [7] | [8]

CCCCCCCC(=O)OCC
inactive: [1] | [2] | [3] | [9] | [5] | [6] | [7] | [8]

c1ccc(-c2nc3ccccc3[nH]2)cc1
active: [2] 27.4 µM
inactive: [1] | [3] | [9] | [5] | [6] | [7] | [8]

CC(C=O)c1ccccc1 (stereo not drawn)
inactive: [1] | [3] | [4] | [5] | [6] | [7] | [8]
active: [2] 6.81 µM

Cc1ccc(C)c(OCCCC(C)(C)C(=O)O)c1
active: [2] 22.5 µM
inactive: [1] | [4] | [9] | [5] | [6] | [7] | [8]

CCN1CN(CC)CN(CC)C1
active: [2] 119 µM | [5] 163 µM
inactive: [1] | [3] | [4] | [6] | [7] | [8]

COC(C=C(C)CCC=C(C)C)OC
active: [2] 21.7 µM
inactive: [1] | [3] | [4] | [5] | [6] | [7] | [8]

C/C=C/C=C/CCCCCCCO
inactive: [3] | [9] | [5] | [6] | [7]
active: [1] 76 µM | [2] 25.5 µM | [8] 100 µM

CO[Si](CCCS)(OC)OC
inactive: [1] | [2] | [3] | [9] | [5] | [6] | [7] | [8]

N#Cc1ccc(C(c2ccc(C#N)cc2)n2cncn2)cc1
inactive: [1] | [2] | [3] | [9] | [5] | [6] | [7] | [8]

CC(=O)c1ccc(S(=O)(=O)NC(=O)NC2CCCCC2)cc1
inactive: [1] | [3] | [9] | [5] | [6] | [7] | [8]
active: [2] 100 µM

C=CCCCCCCCCOC(C)=O
inactive: [1] | [2] | [9] | [5] | [6] | [7] | [8]

C=CCNCC=C
inactive: [1] | [9] | [5] | [6] | [7] | [8]
active: [2] 52.1 µM

[Cl][Eu]([Cl])[Cl]
inactive: [1] | [2] | [9] | [5] | [6] | [7] | [8]

CCCCCCC=O
inactive: [1] | [2] | [4] | [5] | [6] | [7] | [8]
active: [3] 81.6 µM

CC1=CP(=O)(c2ccccc2)CC1 (stereo not drawn)
active: [2] 27.6 µM
inactive: [1] | [3] | [9] | [5] | [6] | [7] | [8]
